Experimental data from PubChem BioAssay (Tox21).
Records with an inconclusive call do not appear. Entries that show only a call come without a potency. Calls of active or inactive are those of the source. Unless noted, calls follow the shape of the dose curve; as a rule, active = well fitted curve in the direction sought with a large enough effect in the repeat runs; inconclusive = weak or mixed curves; inactive = no such curve, though single readings can be large; an effect the other way counts as inactive or inconclusive.

Tests used:
[1] = qHTS assay to identify small molecule agonists of the peroxisome proliferator-activated receptor delta (PPARd) signaling pathway - cell viability counter screen (AID 743211); also: nearly all actives have a fitted effect of over 55% in size; also: potency is read from the fitted curve at half-maximal effect
Method in brief: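 PPARd-bla HEK293H cells (3000/well) were pre-incubated 5 h at 37 C, then exposed to compound for 17 h at 37 C. After 2 h with LiveBLAzer substrate, CellTiter-Glo was added to the same wells; luminescence read after 30 min at room temperature.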

[2] = target: Peroxisome proliferator-activated receptor delta (Homo sapiens) (UniProt Q03181); test: qHTS assay to identify small molecule agonists of the peroxisome proliferator-activated receptor delta (PPARd) signaling pathway (AID 743212; calls by dose curve)
Method in brief: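 Cells expressing a UAS-driven beta-lactamase reporter (PPARd-bla HEK293H) were given test compounds after a 5 h settle and kept at 37 C. Reporter activity was then measured as FRET fluorescence using LiveBLAzer B/G substrate.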

[3] = qHTS assay to identify small molecule antagonists of the peroxisome proliferator-activated receptor delta (PPARd) signaling pathway - cell viability counter screen (AID 743213); also: nearly all actives have a fitted effect of over 50% in size; also: potency is read from the fitted curve at half-maximal effect
Method in brief: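 Same-well viability: cells pre-incubated 5 h, dosed with compound plus 300 nM L165041, kept 17 h at 37 C, FRET substrate 2 h RT, then CellTiter-Glo 30 min RT and luminescence.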

[4] = qHTS assay to identify small molecule agonists of the farnesoid-X-receptor (FXR) signaling pathway - cell viability counter screen (AID 743218); also: nearly all actives have a fitted effect of over 45% in size; also: potency is read from the fitted curve at half-maximal effect
Method in brief: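 Viability of FXR-bla HEK 293T cells is measured by ATP-based CellTiter-Glo luminescence following 16 h compound treatment at 37 C and a prior 2 h room-temperature beta-lactamase substrate step.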

[5] = qHTS assay to identify small molecule antagonists of the farnesoid-X-receptor (FXR) signaling pathway - cell viability counter screen (AID 743221; active = well fitted cell-killing curve with a large enough effect in the repeat runs, not every such curve was filed as active; also: nearly all actives have a fitted effect of over 50% in size; also: potency is read from the fitted curve at half-maximal effect)
Method in brief: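 GeneBLAzer FXR-UAS-bla HEK 293T cells, compound plus chenodeoxycholic acid (50 uM final), 16 h at 37 C. CellTiter-Glo added to the same wells after the beta-lactamase read; luminescence read after 30 min at room temperature as viability.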

[6] = target: Bile acid receptor (Homo sapiens) (UniProt Q96RI1); test: qHTS assay to identify small molecule antagonists of the farnesoid-X-receptor (FXR) signaling pathway (AID 743217; active = well fitted inhibition curve with a large enough effect in the signal ratio in the repeat runs, not every such curve was filed as active; the % refers to the signal ratio)
Method in brief: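 Screen of the Tox21 10K library in quantitative HTS format using FXR-UAS-bla HEK 293T reporter cells. Agonist chenodeoxycholic acid, 50 uM final, added with compounds; 16 h incubation at 37 °C; beta-lactamase FRET fluorescence measured.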

[7] = target: Vitamin D3 receptor (Homo sapiens) (UniProt P11473); test: qHTS assay to identify small molecule agonists of the vitamin D receptor (VDR) signaling pathway (AID 743222; calls by dose curve)
Method in brief: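 Fluorescence from cleaved LiveBLAzer B/G FRET substrate served as readout. VDR-bla cells had been treated 16 h at 37C with test compounds in DMSO, following a 4 h settling period, and substrate was loaded for 2 h at RT.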

[8] = target: Vitamin D3 receptor (Homo sapiens) (UniProt P11473); test: qHTS assay to identify small molecule antagonists of the vitamin D receptor (VDR) signaling pathway (AID 743223; active = well fitted inhibition curve with a large enough effect in the signal ratio in the repeat runs, not every such curve was filed as active; the % refers to the signal ratio; also: potency is read from the fitted curve at half-maximal effect)
Method in brief: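 VDR-bla cells were treated with compound plus 3 nM final 1alpha,25-dihydroxyvitamin D3 for 16 h at 37C. Beta-lactamase reporter read by B/G FRET substrate fluorescence after 2 h at room temperature. qHTS format.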

[9] = target: Bile acid receptor (Homo sapiens) (UniProt Q96RI1); test: qHTS assay to identify small molecule agonists of the farnesoid-X-receptor (FXR) signaling pathway (AID 743220; active = well fitted activation curve with a large enough effect in the signal ratio in the repeat runs, not every such curve was filed as active; the % refers to the signal ratio)
Method in brief: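 FXR-UAS-bla HEK 293T cells carrying a UAS-driven beta-lactamase reporter were plated for 5 h at 37C/5% CO2, then exposed to DMSO-dissolved Tox21 10K compounds for 16 h at 37C. A LiveBLAzer B/G FRET substrate was loaded for 2 h at room temperature before fluorescence reading.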

[10] = target: Peroxisome proliferator-activated receptor delta (Homo sapiens) (UniProt Q03181); test: qHTS assay to identify small molecule antagonists of the peroxisome proliferator-activated receptor delta (PPARd) signaling pathway (AID 743215; active = well fitted inhibition curve with a large enough effect in the signal ratio in the repeat runs, not every such curve was filed as active; the % refers to the signal ratio;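 also: cells stimulated with agonist L165041 at 300 nM final during compound exposure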; also: potency is read from the fitted curve at half-maximal effect)
Method in brief: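 Plated HEK293H PPARd-bla cells rested 5 h at 37 C and 5% CO2. Compound, then agonist L165041 at 300 nM final, was added; 17 h at 37 C followed. Substrate loading, 2 h room temperature, fluorescence measured.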

Sequence of Peroxisome proliferator-activated receptor delta (Homo sapiens) (Q03181 whole entry, looked up): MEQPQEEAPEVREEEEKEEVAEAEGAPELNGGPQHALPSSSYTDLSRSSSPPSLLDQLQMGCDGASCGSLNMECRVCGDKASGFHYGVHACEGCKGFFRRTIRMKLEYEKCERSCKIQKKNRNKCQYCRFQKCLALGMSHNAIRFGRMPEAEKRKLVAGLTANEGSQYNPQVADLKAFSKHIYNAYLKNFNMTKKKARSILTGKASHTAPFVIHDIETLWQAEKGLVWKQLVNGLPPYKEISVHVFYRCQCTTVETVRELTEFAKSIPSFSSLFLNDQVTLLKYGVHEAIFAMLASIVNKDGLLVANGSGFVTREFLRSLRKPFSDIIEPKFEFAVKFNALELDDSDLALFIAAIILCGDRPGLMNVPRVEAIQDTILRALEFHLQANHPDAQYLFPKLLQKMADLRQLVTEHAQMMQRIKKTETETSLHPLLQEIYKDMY
Sequence of Bile acid receptor (Homo sapiens) (Q96RI1 whole entry, looked up): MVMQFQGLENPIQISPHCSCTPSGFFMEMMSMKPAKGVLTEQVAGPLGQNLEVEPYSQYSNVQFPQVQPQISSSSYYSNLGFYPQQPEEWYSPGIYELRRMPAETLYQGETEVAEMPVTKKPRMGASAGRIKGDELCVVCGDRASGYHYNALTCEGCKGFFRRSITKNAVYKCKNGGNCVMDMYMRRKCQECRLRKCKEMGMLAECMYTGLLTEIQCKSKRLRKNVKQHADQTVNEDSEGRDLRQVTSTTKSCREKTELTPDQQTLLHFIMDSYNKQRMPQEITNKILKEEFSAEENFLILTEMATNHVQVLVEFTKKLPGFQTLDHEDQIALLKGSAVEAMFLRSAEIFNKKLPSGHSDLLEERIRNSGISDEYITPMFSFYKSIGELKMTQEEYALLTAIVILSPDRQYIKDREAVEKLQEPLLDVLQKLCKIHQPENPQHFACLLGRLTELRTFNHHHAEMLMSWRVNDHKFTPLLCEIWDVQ
Sequence of Vitamin D3 receptor (Homo sapiens) (P11473 whole entry, looked up): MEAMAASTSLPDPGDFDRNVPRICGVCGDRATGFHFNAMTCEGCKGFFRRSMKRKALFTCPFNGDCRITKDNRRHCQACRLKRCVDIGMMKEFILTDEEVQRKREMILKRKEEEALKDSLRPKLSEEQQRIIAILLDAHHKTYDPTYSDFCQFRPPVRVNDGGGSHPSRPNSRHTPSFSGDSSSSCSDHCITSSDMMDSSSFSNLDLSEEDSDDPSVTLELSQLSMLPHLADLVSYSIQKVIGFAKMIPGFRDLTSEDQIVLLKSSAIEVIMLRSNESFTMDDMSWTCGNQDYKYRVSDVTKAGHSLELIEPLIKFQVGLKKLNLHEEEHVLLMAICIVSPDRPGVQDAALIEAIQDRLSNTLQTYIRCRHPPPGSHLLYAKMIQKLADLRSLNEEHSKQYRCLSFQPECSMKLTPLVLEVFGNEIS

Row | SMILES | Potency [1] | outcome [2] | Potency [3] | Potency [4] | Potency [5] | Potency [6] | Potency [7] | Potency [8] | Potency [9] | Potency [10]
1 | O=Nc1ccc(NO)cc1 | inactive | inactive | inactive | inactive | inactive | – | – | – | – | –
2 | COC(=O)CC(C)CCC=C(C)C (configuration not stated) | inactive | inactive | – | inactive | inactive | inactive | inactive | inactive | – | –
3 | CCOC(=O)COc1ccc(C)cc1 | inactive | – | inactive | inactive | inactive | inactive | – | inactive | inactive | –
4 | C=CC(=O)OCC(O)COc1ccccc1 (configuration not stated) | 49 µM (active) | inactive | – | 34.7 µM (active) | inactive | – | – | – | – | –
5 | CCCCCCCCCC(=O)N(C)C | inactive | – | inactive | inactive | inactive | inactive | inactive | inactive | inactive | –
6 | O=C(c1ccccc1)c1cc(Cl)ccc1O | inactive | – | inactive | inactive | inactive | inactive | – | – | inactive | –
7 | CC(=O)Oc1ccc(C2(c3ccc(OC(C)=O)cc3)Oc3ccccc3NC2=O)cc1 | inactive | inactive | – | – | inactive | – | – | – | inactive | –
8 | CCNc1nc(NC(C)CC)nc(OC)n1 (configuration not stated) | inactive | inactive | – | inactive | inactive | – | inactive | inactive | inactive | –
9 | [O]=[Zr] | inactive | – | inactive | inactive | inactive | inactive | – | – | inactive | –
10 | C=CC(=O)OCCC#N | inactive | – | inactive | inactive | inactive | inactive | – | inactive | inactive | inactive
11 | CCCCCCC(C)Nc1ccc(Nc2ccccc2)cc1 (configuration not stated) | 43.6 µM (active) | inactive | – | – | 49 µM (active) | – | – | – | – | 49 µM (active)
12 | CC(C)(C)CC(C)(C)c1ccccc1O | 43.9 µM (active) | inactive | 39.1 µM (active) | – | 43.9 µM (active) | – | inactive | 43.9 µM (active) | – | –
